KDM5B inh: KDM5B demethylase inhibition | Q9UGL1 | KDM5B demethylase, FDH-coupled NADH fluorescence (FDH is formaldehyde dehydrogenase) | Potency, µM (top dose mostly 57.7 µM), hits mostly inhibitors | 220,000 compounds, 2.6% hits | AID 1347165; note: potency is the fitted concentration of half-maximal effect; 0% is about no effect; nearly all actives have a fitted effect of over 70% in size
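qHTS format, multiple compound concentrations. Buffer 50 mM HEPES pH 7.5/0.01% Tween-20; 200 nM KDM5BΔAP final; 10 min compound preincubation; substrate-mix levels 12.5 µM peptide, 25 µM α-KG, 0.25 mM NAD⁺; 30 min RT; ΔRFU.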
IP6K1 inh: blocks human inositol hexakisphosphate kinase 1; activity change, % (series mostly up to about 58 µM); IP6K1 kinase, ADP-Glo luminescence, 2 h; hits give low values; 140,000 compounds, 0.81% hits; Q92551; in the data active = activity change below about -25%; note: % is set by controls: 0 for no effect and ±100 for the full control effect
Target sequence (Q92551 whole entry, looked up): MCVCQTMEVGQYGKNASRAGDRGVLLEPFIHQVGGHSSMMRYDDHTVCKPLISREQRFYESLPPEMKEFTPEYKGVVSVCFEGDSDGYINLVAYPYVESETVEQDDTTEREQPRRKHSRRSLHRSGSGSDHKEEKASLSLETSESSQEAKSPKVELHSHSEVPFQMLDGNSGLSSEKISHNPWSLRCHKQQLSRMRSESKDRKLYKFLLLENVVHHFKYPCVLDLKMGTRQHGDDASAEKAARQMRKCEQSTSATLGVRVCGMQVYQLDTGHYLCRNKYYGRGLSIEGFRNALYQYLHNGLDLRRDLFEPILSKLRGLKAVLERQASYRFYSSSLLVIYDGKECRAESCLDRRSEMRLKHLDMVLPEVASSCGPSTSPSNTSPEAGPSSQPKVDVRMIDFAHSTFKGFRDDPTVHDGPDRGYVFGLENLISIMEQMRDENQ
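ADP-Glo luminescence measures ADP made by human IP6K1 during a 2 h RT reaction with ATP/IP6 (mix at 1.3 mM/130 uM); top library doses 57.5 and 19.1 uM final.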
HEK293 viab: reduces viability of HEK-293 SNCA reporter cells; HEK-293-SNCA-luc viability, GF-AFC fluorescence, 24 h; 150,000 compounds, 0.12% hits; Potency, µM (titrated, usually from 57.1 µM), without a hit: at the highest dose activity change, negative = cytotoxicity, actives largely listed as cytotoxic;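 note: potency is the fitted concentration of half-maximal effect; 0% = DMSO-treated cells and -100% = medium-only wells without cells; nearly all actives have a fitted effect of over 30% in size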
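HEK-293-SNCA-luc cells (1500/well) plated 24 h, then exposed 24 h to a dilution series; GF-AFC added 30 min at 37C, fluorescence 405/540 nm; normalised to medium-only and DMSO wells, Hill fit.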
SNCA expr inhib: reduces expression of the alpha-synuclein gene | HEK-293 SNCA-luciferase knock-in, luminescence, 24 h | Potency, µM (top dose mostly 57.2 µM), inactives show at the top dose activity change, negative = inhibition, hits mostly inhibitors | 140,000 compounds, 0.17% hits | AID 1671194;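 note: potency is the fitted concentration of half-maximal effect; plate controls were DMSO cells for no effect and cell-free wells for full effect; nearly all actives have a fitted effect of over 45% in size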
Starred values were filed as active, the others as inactive; i = inactive; ? = inconclusive; . = not tested or not shown; ! = not confirmed by another sample; [ ] = remark or other dose. The list is not random: actives were taken first. Their share in the collection is about 2.8%. Unless noted, calls come from the whole dose curve; as a rule, active = well fitted curve in the direction sought with a large enough effect; inconclusive = small, poorly fitted or top-dose-only effect, or another doubt; inactive = no such curve, though single readings can be large; an effect the other way counts as inactive or inconclusive.

SMILES	KDM5B inh	IP6K1 inh	HEK293 viab	SNCA expr inhib
COc1cccc(C(=O)N2CCN(C(=O)c3ccc(-c4ccc(OC)nn4)cc3)CC2)c1	.	-1	.	.
CN(Cc1cccnc1)c1ccc(-c2nc(COc3ccccc3)no2)cn1	35µM*	15	-11%	31%
Cc1ccc(C(=O)N2CCC(n3cc(-c4nc(C)no4)nn3)CC2)cc1	i	4	-9%	-17%
Cc1noc(C)c1-c1cc2cc(C(C)C)oc2c(N2CCS(=O)(=O)CC2)n1	32µM*	-16	4%[87.6 µM]	-1%[87.6 µM]
CC(C)c1cccc(C(C)C)c1NC(=O)N1CCc2c(c3cc(F)ccc3n2C)C1	25µM*	-3	-12%	-3%
O=C(NCc1ccc(OCC(F)(F)F)cc1)c1cnc2ccccc2n1	i	.	.	.
Cc1noc(-c2ccn3c(CNC(=O)c4ccccc4Cl)nnc3c2)n1	28µM*	-3	-11%	-3%
O=C(Nc1ccc2oc(-c3cccnc3)nc2c1)c1ccc(Cl)cc1	i	.	.	.
Cc1nnn2c(C(=O)Nc3ccc(F)cc3)cccc12	?	10	-8%[87.6 µM]	167%[87.6 µM]
O=C(NCc1cc(F)ccc1F)c1cccnc1N1CC2CC(C1)[C@H]1CCCC(=O)N1C2 (some centres not stated)	32µM*	16	-12%	6%
CC(CCc1ccccc1)NC(=O)c1ccc2nccn2c1 (configuration not stated)	35µM*	-4	12%[87.6 µM]	10%[87.6 µM]
CCCN(CC(=O)Nc1ccccc1C(=O)Nc1cccc(C)c1)Cc1nnc(-c2ccco2)o1	i	.	.	.
CN(C)c1cccc(-c2nccc3c(=O)cc(N4CCOCC4)oc23)c1	35µM*	-23	5%[87.6 µM]	-12%[87.6 µM]
CCCCCCCCCCCCCCCCCC(=O)O	.	-7	-3%[23.9 µM]	-41%[25.6 µM]
COc1cc(NC(=O)c2cc3n(n2)CC(c2ccc(Br)cc2)OC3)cc(OC)c1OC (configuration not stated)	32µM*	-3	-19%	?
CC(=O)N1CCN(c2nc(-c3c(C)noc3C)cc3c2cc(-c2ccccc2)n3C)CC1	40µM*	-2	3%[87.6 µM]	-1%[87.6 µM]
C[C@@H](NC(=O)C[C@@H]1c2nc(-c3cccnc3)sc2C[C@@H]2[C@](C)(CO)[C@H](O)CC[C@]21C)c1ccccc1	32µM*	-4	-6%	-3%
Cc1ccsc1C(=O)N1CCC2(CC1)N(C)C(=O)CS2(=O)=O	i	13	-1%	11%
O=C(Cn1ccn2nc(-c3ccc(F)cc3)c(CO)c2c1=O)Nc1cc(F)ccc1Cl	i	5	-18%	?
CN(C)C(=O)c1ccn2nccc2c1	32µM*	5	-3%[87.6 µM]	2%[87.6 µM]
Cc1ccc(C(O)CNC(=O)C2CCC2)cc1 (configuration not stated)	i	.	.	.
Cc1noc(-c2ccn3c(CNC(=O)c4ccc(F)cc4Cl)nnc3c2)n1	i	3	-21%	-1%
COc1cc(C(C)=O)ccc1Oc1cccc(Cl)c1C#N	i	.	.	.
Cc1ccc(-c2cc(C(=O)N3CCC(Cc4nncn4CC4CC4)CC3)c3ccccc3n2)cc1C	22µM*	11	-18%	1%
O=C(NCc1nnc2ccc(-c3ccccc3)nn12)c1ccc(Cl)s1	22µM*	-6	-16%	1%
SMILES	KDM5B inh	IP6K1 inh	HEK293 viab	SNCA expr inhib
O/N=C/c1cccc(Cl)c1Cl	i	.	.	.
CCc1ccc(C(=O)NCc2nnc3cc(-c4nc(C(C)C)no4)ccn23)cc1	i	-6	-30%	?
CN(C)c1nc2c(c(=O)[nH]1)CCN(Cc1ccc(F)cc1F)CC2	i	14	-10%	-25%
Cc1cn2nc(C(=O)NCCCc3ccccc3)cc2c(N2CCCC2)n1	25µM*	5	2%	6%
Cc1cc(=O)n(CC(=O)Nc2ccc(Cl)cc2)c(N2CCC(C)CC2)n1	i	26	-28%	-20%
Cc1noc2c(-c3cccnc3N(C)C)cc(-c3ccccc3)nc12	32µM*	-19	10%[87.6 µM]	13%[87.6 µM]
COC(=O)[C@@H]1Cc2c([nH]c3ccccc23)[C@H]2C[C@@H](NCCO)C[C@@H](c3ccccc3F)N21	28µM*	-7	?	?
O=C(NC1CCN(c2ccc(=O)n(CC3CC3)n2)CC1)c1cnccn1	?	-11	-3%	?
Cc1nn(-c2ccccc2)nc1C(=O)N[C@H](C)c1onc(-c2ccc(F)cc2)c1C(=O)O	32µM*	9	0%	6%
O=C(Nc1ccccc1)[C@H]1O[C@H](CCN2CCN(c3ccccn3)CC2)CC[C@@H]1O	i	13	-9%[87.6 µM]	-4%[87.6 µM]
CCc1ccc(N2CC(c3noc(-c4ccc(N(C)C)cc4)n3)CC2=O)cc1 (configuration not stated)	32µM*	33	0%	-15%
Cc1cccc(CN2CCNc3cnc(-c4ccccc4)cc3C2)c1	35µM*	-19	-8%[87.6 µM]	-22%[87.6 µM]
COc1ccc(C(=O)NC2(C(F)(F)F)NC(=O)N(c3ccccc3F)C2=O)cc1 (configuration not stated)	i	.	.	.
OCC1CCCN(c2ccc(-c3nc(-c4cccc(C(F)(F)F)c4)no3)cn2)C1 (configuration not stated)	28µM*	-2	1%	48%
Cc1ccc(-c2ccc3nnc(CNC(=O)c4ccccc4C)n3n2)cc1C	28µM*	-1	-13%	4%
COc1ccc2c(c1)CCN=C2C[C@H]1CN(C(=O)c2ccc(F)cc2)CC[C@H]1CC(=O)O	?	-4	2%[87.6 µM]	-22%[87.6 µM]
Cn1ncc(N2CCC(CNC(=O)c3cccc4ccnn34)C2)cc1=O (configuration not stated)	28µM*	-3	7%	-4%
CSc1ccc(-c2ccc3c(c2)C(=O)N2CC[C@H](NC(=O)c4cccs4)C[C@H]2C(=O)N3)cc1	28µM*	7	4%	-8%
Cc1noc(C)c1-c1cc2c(c(-c3cccc(CO)c3)c1)C(=O)N(C)C2	i	15	-12%[87.6 µM]	64%[87.6 µM]
COc1ccc(-c2nccn3cc(C(=O)Nc4ccc(OC)c(OC)c4)nc23)cc1	i	0	-19%	13%
CN1CCC(NC(=O)C2(C)CCCc3cnc(NCc4ccccc4)nc32)CC1 (configuration not stated)	22µM*	-8	8%[87.6 µM]	-6%[87.6 µM]
O=C(Nc1ccc(Cl)cc1)c1nc2c(o1)CCN(Cc1ccc3c(c1)CCO3)CC2	32µM*	6	-16%[87.6 µM]	-20%[87.6 µM]
